From PubChem BioAssay
Sfp PPTase inh: qHTS Assay for Inhibitors of Bacillus subtilis Sfp phosphopantetheinyl transferase (PPTase). 4'-phosphopantetheinyl transferase ffp (Bacillus subtilis), Q9F4F7. Biochemical Sfp PPTase activity, qHTS. Potency, µM, for inactives: largest response in the series, negative = inhibition, usual class: inhibitors. 310,000 compounds, 3.5% hits;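 also: the enzyme is Sfp with the accession as filed and its product quenches rhodamine fluorescence; 0% = enzyme reaction without inhibitor and -100% = no enzyme wells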
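After 15 min at room temperature with compound, 15 nM Sfp received 5 uM rhodamine-CoA plus 12.5 uM BHQ-2-ybbR (50 mM Hepes pH 7.6, 10 mM MgCl2). Rate came from the fluorescence difference over 30 min, ex 525/em 598 nm.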
BAZ2B inh: qHTS Assay for Inhibitors of BAZ2B; Potency, µM (highest dose often 114 µM), without a hit: top-dose activity change, negative = inhibition, actives largely listed as inhibitors; AID 504333, 2011; Bromodomain adjacent to zinc finger domain protein 2B (Homo sapiens), Q9UIF8; AlphaScreen BAZ2B-H3K14Ac peptide displacement; 360,000 compounds, 4.4% hits; also: % is scaled to controls: 0 for no effect and ±100 for the full control effect; nearly all actives have a fitted effect of over 60% in size
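AlphaScreen displacement of biotin-H3(5-23)K14Ac peptide (50 nM final) from BAZ2B (50 nM final) in PBS pH 7.4, 0.01% Tween-20; complex preformed 30 min RT, then compounds (top 110 uM) 30 min RT, beads 20 min dark.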
ALOX12 inh: Primary qHTS assay for inhibitors of human arachidonate 12S-lipoxygenase (ALOX12): Round 2; Polyunsaturated fatty acid lipoxygenase ALOX12 (Homo sapiens), P18054; purified 12hLO, xylenol orange hydroperoxide absorbance; Potency, µM (top dose mostly 108 µM), for inactives: at the top dose activity change, negative = inhibition, most hits filed as inhibitors; 580,000 compounds, 1.1% hits; also: % is scaled to controls: 0 for no effect and ±100 for the full control effect
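Purified human 12hLO at 150 nM in 25 mM Hepes, 0.01% Triton X-100, pH 7.0, preincubated 15 min at room temperature with compound. Reaction started with 40 uM arachidonic acid, 30 min at room temperature. Hydroperoxide measured by Fe-xylenol orange, 573/405 nm absorbance ratio.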
JMJD2A Tudor inh: qHTS Assay for Inhibitors of JMJD2A-Tudor Domain. AlphaScreen JMJD2A-Tudor / H3K4me3 peptide binding. AID 504339, 2011. 390,000 compounds, 4.4% hits. Potency, µM (titrated, usually from 114 µM), without a hit: at the highest dose activity change, negative = inhibition, most hits filed as inhibitors. Lysine-specific demethylase 4A (Homo sapiens), O75164; also: % is scaled to controls: 0 for no effect and ±100 for the full control effect; nearly all actives have a fitted effect of over 50% in size
Target sequence (O75164 whole entry, looked up, the tested form may be a part): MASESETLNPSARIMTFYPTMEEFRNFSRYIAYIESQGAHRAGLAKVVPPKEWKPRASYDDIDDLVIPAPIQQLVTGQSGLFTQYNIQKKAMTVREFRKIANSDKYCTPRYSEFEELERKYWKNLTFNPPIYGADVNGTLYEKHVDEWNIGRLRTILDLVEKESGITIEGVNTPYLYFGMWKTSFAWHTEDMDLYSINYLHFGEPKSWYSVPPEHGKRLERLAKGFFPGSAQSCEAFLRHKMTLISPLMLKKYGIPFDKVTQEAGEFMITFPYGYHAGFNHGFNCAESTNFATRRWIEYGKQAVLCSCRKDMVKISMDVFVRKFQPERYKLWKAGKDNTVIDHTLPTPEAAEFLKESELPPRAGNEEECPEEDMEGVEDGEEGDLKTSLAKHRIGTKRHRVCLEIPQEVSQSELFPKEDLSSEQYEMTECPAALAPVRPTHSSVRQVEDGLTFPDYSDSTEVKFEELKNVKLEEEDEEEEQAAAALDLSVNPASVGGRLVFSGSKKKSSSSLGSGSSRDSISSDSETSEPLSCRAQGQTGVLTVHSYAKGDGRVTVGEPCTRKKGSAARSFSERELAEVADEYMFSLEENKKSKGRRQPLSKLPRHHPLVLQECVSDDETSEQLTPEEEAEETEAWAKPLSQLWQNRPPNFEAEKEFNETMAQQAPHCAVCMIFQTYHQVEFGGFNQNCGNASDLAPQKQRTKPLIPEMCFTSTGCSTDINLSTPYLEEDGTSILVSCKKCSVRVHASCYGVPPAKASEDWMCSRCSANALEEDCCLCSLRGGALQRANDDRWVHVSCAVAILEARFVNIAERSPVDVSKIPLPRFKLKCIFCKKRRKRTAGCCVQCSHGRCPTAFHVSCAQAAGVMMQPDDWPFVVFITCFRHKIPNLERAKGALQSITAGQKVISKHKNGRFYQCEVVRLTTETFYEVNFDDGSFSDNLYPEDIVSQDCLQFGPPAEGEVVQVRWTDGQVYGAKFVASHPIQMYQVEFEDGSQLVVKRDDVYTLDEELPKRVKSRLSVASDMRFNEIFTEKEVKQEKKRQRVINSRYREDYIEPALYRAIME
HP1b binding inh: HTS for Inhibitors of HP1-beta Chromodomain Interactions with Methylated Histone Tails. AlphaScreen HP1-beta / biotin-H3K9me3 peptide binding. Potency, µM (highest dose often 114 µM), without a hit: top-dose activity change, negative = inhibition, hits mostly inhibitors. 390,000 compounds, 0.56% hits; also: nearly all actives have a fitted effect of over 70% in size
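HP1-beta protein (50 nM final) preincubated 30 min at room temperature with biotinylated H3(1-18)K9me3 peptide (50 nM) in PBS pH 7.4, 0.01% Tween-20, then compound added for 30 min. AlphaScreen streptavidin donor/nickel chelate acceptor beads (10 ug/mL final), 30 min dark, luminescence read.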
G9a block: qHTS Assay for Inhibitors of Histone Lysine Methyltransferase G9a; G9a H3K9 monomethylation, AlphaScreen, 2 h; Potency, µM (doses to about 102 µM), for inactives: at the top dose activity, negative = inhibition, usual class: inhibitors; 350,000 compounds, 8.8% hits; AID 504332, 2011; also: % is scaled to controls: 0 for no effect and ±100 for the full control effect; nearly all actives have a fitted effect of over 75% in size
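Readings reflect AlphaScreen signal from monomethyl-H3K9 antibody detection. HMT at 20 nM; substrate b-H3K9 500 nM; cofactor SAM 20 uM; 2 h RT reaction; compounds tested as titrations in qHTS with 15 min preincubation.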
Active calls of the source: *; u = inconclusive; x = no result shown; ! = not confirmed by another sample; [ ] = another dose, or the depositor's remark. The list is not random: actives were taken first. Their share in the collection is about 8.7%. Calls follow the shape of the dose curve; as a rule, active = well fitted curve in the direction sought with a large enough effect; inconclusive = small, poorly fitted or top-dose-only effect, or another doubt; inactive = no such curve, though single readings can be large; an effect the other way counts as inactive or inconclusive. Potency is read from the fitted curve at half-maximal effect.

SMILES	Sfp PPTase inh	BAZ2B inh	ALOX12 inh	JMJD2A Tudor inh	HP1b binding inh	G9a block
C/C(=N\NC(=O)Cc1c(F)cccc1Cl)c1cccnc1	-5.1%	-2.5%	461.6%	-13.1%	58.1%	50.1µM*
N=C1/C(=C\c2ccc(OC(=O)c3ccc(F)cc3)cc2)C(=O)N=C2SC(N3CCOCC3)=NN12	-20.4%	44.7µM*	-6.6%	1.9%	39.5%	-9.5%
COc1cccc(-c2nnc(SCC(=O)N3CCCCC3)o2)c1	x	-0.7%	-8.2%	-8.6%	14.7%	15.8µM*
CC(=O)Nc1cccc(OCc2cccc(C3Nc4ccccc4C(=O)N3Cc3ccco3)c2)c1 (stereo not drawn)	x	x	x	31.6µM*	x	x
O=C(O)C1CCN(Cc2oc(CO)cc(=O)c2O)C1 (stereo not drawn)	x	x	4.4%	u	20.5%	x
CCc1ccc(C2c3c(-c4ccccc4)n[nH]c3C(=O)N2c2ccc(C(=O)O)cc2)cc1 (stereo not drawn)	x	x	39.8µM*	-26.7%	23.6%	-3.2%[59 µM]
CCn1c(/C=C/N(C(C)=O)c2ccccc2)[n+](CC)c2ccc(Cl)cc21	22.2%	u	u	-10.1%	9.9%	79.4µM*
O=C(c1cc(F)ccc1F)N1CCCC(n2cc(-c3nc(-c4ccccc4)no3)nn2)C1 (stereo not drawn)	x	x	6.6%	x	x	x
COc1ccc(C(C#N)=C2C=CC(=NO)C(C)=C2Cl)cc1	x	x	20µM*	8.91µM*	u	x
O=C(Nc1ccccc1)C(Cl)C(=O)c1ccccc1 (stereo not drawn)	14.1µM*	2.5%	u	-9.5%	-9.9%	3.9%[0.501 µM]
CCn1c(SCC(=O)O)nc2sc3c(c2c1=O)CCC3	26.3%	56.2µM*	0.0%[57.4 µM]	u	-1.5%	44.7µM*
Cc1ncsc1C(=O)NCc1ccncc1	x	x	-15.0%	x	x	x
CCCc1cc(-c2n[nH]c(=S)n2C(C)c2ccccc2)cs1 (stereo not drawn)	13.7%	-35.9%	u	-31.2%	-4.2%	u
Nc1c(C(=O)Nc2ccc(Cl)cc2)sc2nc(N3CCOCC3)c3c(c12)CCCC3	-10.0%	-13.3%	u	-18.7%	13.3%	22.4µM*
COc1ccc2c(c1)sc1nc(-c3ccccc3)cn12	50.1µM*	-10.7%	-1.7%	-4.8%	35.8%	6.1%[12.7 µM]
CC(=O)c1ccccc1OCCOCCOCCOc1ccccc1C(C)=O	29.7%	-14.0%	4.6%	-0.8%	21.1%	x
CCCCN1C(=O)[C@@H]2C[C@@H](O)CN2C2(CN(CC3CC3)C2)C1=O	x	x	9.1%[176 µM]	x	x	x
Cc1ccc([C@H]2C(C(=O)O)=C[C@@H](CC3CCCC3)N2S(=O)(=O)c2ccc(C)cc2)cc1	x	x	39.8µM*	-20.5%	38.6%	x
Cc1cc(C)cc(NC(=S)/N=C(\N)Nc2nc(C)c3ccccc3n2)c1	12.4%	-9.0%	44.7µM*	-20.7%	22.8%	20.7%[59 µM]
Cc1cccc(-c2noc(C(C)Oc3ccc(Br)cc3)n2)c1 (stereo not drawn)	x	x	-3.2%	x	x	x
O=C(CC1=CCCCC1)N1CCC(C2CCNC2)CC1 (stereo not drawn)	x	x	39.8µM*	x	x	x
CC(C(=O)NC1C=CS(=O)(=O)C1)N1C(=O)/C(=C\c2ccccc2)SC1=S (stereo not drawn)	12.6µM*	u	u	1.2%	20.2%	x
CN(C)S(=O)(=O)c1cccc(-c2nnc(SCc3cc(Cl)cc4c3OCOC4)n2N)c1	31.6µM*	-27.1%	u	39.8µM*	u	8.91µM*
O=C(c1ccc(Br)cc1)N1CCN(Cc2ccccc2)CC1	8.0%	4.5%	-27.0%	-12.9%	29.2%	-5.1%[0.501 µM]
CCN(CC)CCCNC(=O)c1csc(Nc2cccc3ccccc23)n1	-14.0%	u	8.3%	-26.8%	26.5%	x
SMILES	Sfp PPTase inh	BAZ2B inh	ALOX12 inh	JMJD2A Tudor inh	HP1b binding inh	G9a block
O=C(Nc1ccc(F)cc1)c1ccc2ncsc2c1	u	-2.2%	u	-1.7%	45.2%	35.5µM*
CCN1CCN(c2ccc(S(=O)(=O)N3CCCCC3)cc2NC(=O)c2ccc(C)o2)CC1	x	-7.4%	x	-23.4%	-6.2%	39.8µM*
O=C1NCCCCCCN(C(=O)CC2CCCCC2)[C@H]2C[C@H](c3nc(-c4cnccn4)no3)C[C@@H]12	x	x	67.5%	x	x	x
O=C(NCc1cccs1)c1csc(N2CCN(c3ccccc3F)CC2)n1	x	x	37.4%	x	x	x
C=CCNc1nc2c(c(=O)n(C)c(=O)n2C)n1Cc1ccccc1	x	x	4.3%	x	x	x
COc1cccc2c1NC(=O)CC2C(=O)N1CCc2c(nc[nH]c2=O)C1 (stereo not drawn)	x	x	-9.6%	x	x	x
CC(NC(=O)C1CCCO1)C(=O)N1CCN(c2ccccn2)CC1 (stereo not drawn)	x	x	39.8%	x	x	x
O=C(C1CC(=O)N(c2n[nH]c3cc(Br)ccc23)C1)N1CCCC1 (stereo not drawn)	x	x	51.8%	x	x	x
Cc1ccsc1CNC(=O)Cc1c(F)cccc1Cl	x	x	25.3%	x	x	x
O=C(c1ccn[nH]1)N1C[C@@H](COc2cccnc2)[C@H](c2ccncc2)C1	x	x	54.0%	x	x	x
COc1ccc(C(=O)Cn2c(Cl)nc3c2c(=O)n(C)c(=O)n3C)cc1	12.6µM*	1.7%	u	-14.5%	-2.4%	22.5%[12.7 µM]
CCOC(=O)c1[nH]c2c(c1C)C(=O)CC(c1ccco1)C2 (stereo not drawn)	25.1µM*	44.7µM*	10.4%	56.2µM*	-14.7%	u
O=C(NNC(=S)Nc1ccc(Cl)cc1)c1cccs1	14.7%	-3.8%	-12.2%	-27.4%	16.5%	25.1µM*
C=CCn1c(CC(=O)OC)csc1=Nc1ccc(C(C)=O)cc1	9.1%	u	0.5%	-12.3%	-11.8%	u
CC(=O)c1ccc(NC(=O)CC(NCCC2=CCCCC2)C(=O)O)cc1 (stereo not drawn)	-1.7%	-5.9%	-18.7%	12.6µM*	-15.2%	u
Cc1sc2nc(C(C)N3CCC(C)CC3)[nH]c(=O)c2c1C (stereo not drawn)	x	x	-2.5%	x	x	x
Cc1ccc(-n2c([S-])c(C(=O)NC(C)c3ccccc3)[n+]3ccccc23)cc1 (stereo not drawn)	16.7%	-18.4%	u	-34.7%	-4.3%	39.8µM*
CCCCSc1oc(-c2ccco2)nc1S(=O)(=O)c1ccc(F)cc1	x	x	7.94µM*	x	x	x
